Bioassay records from PubChem BioAssay.
Compounds with a hit are over-represented: about 27% of the library has one in this group of screens.
CYP2C9 activ – CYP2C9 (human) activation. P11712. recombinant CYP2C9, luciferin-H conversion, luminescence; stronger effect = higher value; factor 1 = untreated enzyme, 0 = blocked. activation factor at 5 µM. 1.4% of 96,000 active;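 active means activation factor of 2 or more for CYP2C9 at a 5 µM dose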
Target sequence (P11712 whole entry, looked up): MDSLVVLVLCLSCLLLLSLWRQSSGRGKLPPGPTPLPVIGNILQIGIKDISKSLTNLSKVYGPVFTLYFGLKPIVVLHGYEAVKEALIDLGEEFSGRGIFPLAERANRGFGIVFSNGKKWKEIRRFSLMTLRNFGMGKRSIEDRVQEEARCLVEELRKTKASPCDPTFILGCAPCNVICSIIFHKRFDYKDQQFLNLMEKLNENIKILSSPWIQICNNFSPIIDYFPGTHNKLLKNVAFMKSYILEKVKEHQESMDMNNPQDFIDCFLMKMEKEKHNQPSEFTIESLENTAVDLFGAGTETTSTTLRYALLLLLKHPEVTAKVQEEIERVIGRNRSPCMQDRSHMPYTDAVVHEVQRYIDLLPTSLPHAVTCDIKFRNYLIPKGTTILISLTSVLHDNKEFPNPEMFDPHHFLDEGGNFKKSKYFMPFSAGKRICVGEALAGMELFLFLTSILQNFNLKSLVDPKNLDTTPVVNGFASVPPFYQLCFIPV
sEH inh – soluble epoxide hydrolase (human) inhibition | P34913 | recombinant human sEH enzymatic activity assay | inhibition, % at 2 µM | 0.34% of 91,000 active | AID 707; in the data active means inhibition above about 80%
CYP2C19 activ – increases human CYP2C19 enzyme activity; recombinant CYP2C19, luciferin-H EGE luminescence; stronger effect = higher value; 0 = fully inhibited enzyme, 1 = untreated enzyme; AID 1025; activation factor at 5 µM; 96,000 tested, under 10 active; P33261;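 active means activation factor of at least 2 at 5 µM in the primary screen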
CYP2C19 inhib – blocks human cytochrome P450 2C19 | AID 778 | inhibition, % at 5 µM | P33261 | CYP2C19 Supersomes, luciferin-H EGE luminescence, 30 min | 21% of 96,000 active;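 active means CYP2C19 inhibition above a set limit at 5 µM in the primary screen, cut at about 50% in these data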
CYP2C9 inh – human CYP2C9 inhibition | CYP2C9 Supersomes, luciferin-H conversion, luminescence | inhibition, % at 5 µM | P11712 | 20% of 96,000 active;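 active means blocking of liver enzyme CYP2C9 beyond about 50% at 5 µM, limit read from the data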
sEH act – activators of human soluble epoxide hydrolase; P34913; purified human sEH enzymatic activity, activator screen; activation, % at 2 µM; 0.04% of 91,000 active; AID 717; in the data active means activation above about 37%
Each line names hits and unclear results; the compound was inactive in the other large screens.

COc1cccc(-n2c(SCC(=O)Nc3cc(C)on3)nc3c([nH]c4ccccc43)c2=O)c1	CYP2C9 inh 54
COc1cc(NC(=S)Nc2cccc(Cl)c2Cl)c(OC)cc1Cl	none
CC(C)(C)n1nc2c(c1NC(=O)COc1ccc(Cl)cc1)CSC2	CYP2C19 inhib 66.9, CYP2C9 inh 86.1
O=C(CSc1nc2ccccc2c(=O)[nH]1)c1cccs1	CYP2C9 inh 66
CC(C)N(Cc1nc2ccccc2[nH]1)C(C)C	none (no result: sEH inh, sEH act)
COc1ccc(NC(=O)CSc2ncccc2C(=O)OC(C)C)cc1OC	CYP2C19 inhib 92, CYP2C9 inh 77
COc1ccccc1N1CCN(C(c2ccc(C)cc2)c2nnnn2C(C)C)CC1 (stereo unspecified)	CYP2C19 inhib 74, CYP2C9 inh 75
CC1=CC=CC2=NC(=O)CC(C)(C(=O)N(CC(=O)NC3CCCC3)c3ccccc3C)N12 (stereo unspecified)	none
COc1ccc(NC(=O)CNS(=O)(=O)c2cccc3nonc23)c(OC)c1	CYP2C19 inhib 71.8, CYP2C9 inh 74.2 (no result: sEH inh, sEH act)
O/N=C/c1ccccc1Oc1ccccc1	CYP2C19 inhib 73
COc1ccc(Nc2nnc(Cc3ccc(Cl)cc3)c(=O)[nH]2)c(OC)c1	CYP2C9 inh 62.1 (no result: sEH inh, sEH act)
Cc1ccc2[nH]c(=O)c(CN(Cc3cccs3)Cc3nnnn3Cc3ccccc3)cc2c1	CYP2C19 inhib 93, CYP2C9 inh 60 (no result: sEH inh, sEH act)
Cc1noc2c1C(c1ccc(N(C)C)cc1)C1=C(CC(C)(C)CC1=O)N2 (stereo unspecified)	CYP2C19 inhib 76
COc1cc2c(cc1OC)C(c1cccs1)CC(=O)N2 (stereo unspecified)	none
Cc1oc(C(C)(C)C)cc1C(=O)N1CCCC1C(=O)O (stereo unspecified)	none (no result: CYP2C9 activ, CYP2C19 activ, CYP2C19 inhib, CYP2C9 inh)
c1cc(CSc2nnc(-c3ccc4c(c3)OCO4)o2)ccn1	CYP2C19 inhib 94, CYP2C9 inh 87
c1ccc(-c2noc(CSc3nnnn3C3CCCCC3)n2)cc1	none (no result: sEH inh, sEH act)
CCNC(=O)NC(=O)C(C)Sc1nc2ccccc2n1CC(C)C (stereo unspecified)	none
Cc1ccc(S(=O)(=O)N[C@@H](CC(C)C)C(=O)NCc2ccco2)cc1	none
CCS(=O)(=O)/N=C(\N)c1ccccc1	none
CS(=O)(=O)N(CC(=O)N1CCN(c2ccccc2)CC1)c1ccccc1Cl	none (no result: CYP2C9 activ, CYP2C19 activ, CYP2C19 inhib, CYP2C9 inh)
O=C(NCCSCc1ccccc1)c1cc(S(=O)(=O)N2CCOCC2)ccc1F	CYP2C19 inhib 51, CYP2C9 inh 70 (no result: sEH inh, sEH act)
Fc1ccc(OCCOCCNCC2CCCO2)cc1 (stereo unspecified)	none (no result: CYP2C9 activ, CYP2C19 activ, CYP2C19 inhib, CYP2C9 inh)
Nc1nc(NCc2ccccc2)nc(-c2ccccc2)n1	CYP2C19 inhib 80, CYP2C9 inh 78
Nc1nc(CSc2ncn(-c3ccccc3)n2)cs1	CYP2C19 inhib 82
COc1cc2c(C#N)c(N3CCN(c4ccccc4OC)CC3)nc(N)c2c(N)n1	CYP2C19 inhib 100.3, CYP2C9 inh 68.2 (no result: sEH inh, sEH act)
COc1cccc(NC(=O)CSC2=C(C#N)C(c3ccco3)C3=C(CCCC3=O)N2)c1 (stereo unspecified)	CYP2C19 inhib 59.8, CYP2C9 inh 66.0 (no result: sEH inh, sEH act)
Cc1cc(N2CCOCC2)nc(SCC(=O)c2ccccc2)n1	CYP2C19 inhib 55.5 (no result: sEH inh, sEH act)
CCSc1nc(N)c2c3c(sc2n1)CN(C)CC3	none (no result: sEH inh, sEH act)
Cn1c(/C(C#N)=C(\O)CN2CCN(Cc3ccccc3)CC2)nc2ccccc21	none
Cc1cc(C)cc(N2CC34C=CC(O3)C(C(=O)OCC(=O)NCc3ccco3)C4C2=O)c1 (stereo unspecified)	none
O=C(c1cc2ccccc2oc1=O)N1CCN(c2ncccn2)CC1	CYP2C19 inhib 86.9
CC(=O)NCCCc1c[nH]c2ccc(Cl)cc12	CYP2C19 inhib 80
Cc1cc(S(=O)(=O)Nc2ccc(F)cc2)c(C)s1	CYP2C19 inhib 84.2, CYP2C9 inh 51.0
CCN(CC)S(=O)(=O)c1ccc(O)c(C(=O)OCC(=O)N(C)Cc2ccccc2)c1	CYP2C9 inh 75
C#CCSc1nnc(-c2sc(-c3ccccc3)nc2C)n1C	CYP2C19 inhib 87
Cc1oc2c(cc(NS(=O)(=O)c3ccc4c5c(cccc35)C(=O)N4)c3ccccc32)c1C(=O)OC(C)C	CYP2C9 inh 89
COc1cc(OC)c(C2CC(=O)N3CN(C)CSC3=C2C#N)cc1OC (stereo unspecified)	none (no result: sEH inh, sEH act)
O=C(NC(=S)Nc1cc([N+](=O)[O-])ccc1Cl)c1ccccc1	none
Cc1ccc(S(=O)(=O)c2c(N)n(Cc3ccco3)c3nc4ccccc4nc23)cc1C	CYP2C19 inhib 54, CYP2C9 inh 65
CC(C)c1nc2oc3c(NCC4CCCO4)ncnc3c2c2c1CCC2 (stereo unspecified)	none (no result: sEH inh, sEH act)
O=C(Nc1ccccn1)C1COc2ccccc2O1 (stereo unspecified)	none (no result: CYP2C9 activ, CYP2C19 activ, CYP2C19 inhib, CYP2C9 inh)
CCOC(=O)C1=C(O)/C(=C/c2ccc(CNC(=O)C(=O)Nc3ccc(C)cc3)o2)N=C1C	CYP2C19 inhib 66, CYP2C9 inh 90
O=C(Nn1cnnc1)c1ccncc1	none
COc1ccccc1CNC(=O)C1CC(c2ccc([N+](=O)[O-])cc2)=NO1 (stereo unspecified)	none
Cc1cccc(Oc2ccccc2N)c1	none
Cc1cnc(NC(=O)CSc2nnc(-c3ccncc3)n2C2CCCCC2)s1	CYP2C19 inhib 76.5
Cc1ccccc1NC(=O)CC1(c2ccc(N(C)C)cc2)C(=O)c2ccccc2C1=O	CYP2C19 inhib 56
O=S(Cc1ccc(Cl)cc1)CC(O)(c1ccccc1)c1ccccc1 (stereo unspecified)	CYP2C19 inhib 80
COc1cc(OC)c(C2CC(=O)N3CN(c4ccccc4)CSC3=C2C#N)cc1OC (stereo unspecified)	none
O=C(O)c1ccc(CSCc2ccccc2F)o1	none
CCC(c1nnnn1C(C)(C)CC)N(CCCO)Cc1cc2cc(C)cc(C)c2[nH]c1=O (stereo unspecified)	CYP2C19 inhib 62.6, CYP2C9 inh 76.1 (no result: sEH inh, sEH act)
Cc1cc(C)cc(C(=O)N2CCC(C(N)=O)CC2)c1	none
CCS(=O)(=O)N1Cc2ccccc2CC1C(=O)Nc1ccc(C)cc1 (stereo unspecified)	CYP2C19 inhib 86, CYP2C9 inh 61
CCNc1cc(N2CCN(S(=O)(=O)c3ccc4c(c3)CCCC4)CC2)ccc1[N+](=O)[O-]	CYP2C19 inhib 54
CCOc1ccc(N2CSC3=C(C#N)C(c4ccco4)CC(=O)N3C2)cc1 (stereo unspecified)	none
O=C(NCCCc1ccccc1)c1cnc2n(c1=O)CCS2	CYP2C19 inhib 83
Fc1ccc(C(c2nnnn2C2CCCC2)N2CCN(Cc3ccncc3)CC2)cc1 (stereo unspecified)	CYP2C19 inhib 91, CYP2C9 inh 81
Cc1cccc(N2CCN(C(=O)C34CC5CC(CC(C5)C3)C4)CC2)c1C	none
